# From PubChem BioAssay AID720697 (Broad Institute, 2013)
# Results with a measured potency or affinity are listed apart. Records with an inconclusive call do not appear. Active and inactive are the calls of the source.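 Rule for the calls: active = signal loss with fitted half-maximal concentration at or below twice the top valid tested dose in every test run; inconclusive = runs disagree, flat 30 to 70% signal loss, or poor fit; inactive = all runs flat, opposite direction, or potency beyond limit.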
# Experiment: HEK293T cytotoxicity, dose response, cytotoxicity control for miR-122 modulator project, cell-based, inhibitor set, cherry-pick, set 2 (AID 720697);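 note: 0% = median of neutral control wells and -100% = MG132 positive control wells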
# Settings: HEK293T viability, CellTiter-Glo luminescence, 48 h; series mostly up to 26 µM; activity change, negative = cytotoxicity: at the top concentration
row,Structure (SMILES),"activity change, negative = cytotoxicity"
1,CCCNC(=O)Nc1ccc2c(c1)C(=O)N(C)[C@H]1CC[C@@H](CC(=O)NCC3CCCCC3)O[C@@H]1CO2,59.2% (inactive)
2,C/C=C/c1ccc2c(c1)O[C@@H](CN(C)CC1CCCC1)[C@H](C)CN([C@@H](C)CO)S2(=O)=O,109% (inactive)
3,CCS(=O)(=O)Nc1ccc2c(c1)C(=O)N(C)[C@@H]1CC[C@@H](CC(=O)NCCCN3CCOCC3)O[C@H]1CO2,143% (inactive)
